Assay outcomes deposited in PubChem by National Center for Advancing Translational Sciences (NCATS).
Only some compounds are listed: those with a hit (about 2.8% of all), similar ones and a draw of the others.
Pol eta inh = qHTS for Inhibitors of Polymerase Eta | DNA polymerase eta (Homo sapiens), Q9Y253 | recombinant Pol eta, fluorescent DNA replication assay | Potency, µM (titrated, usually from 114 µM), without a hit: at the top dose activity change, negative = inhibition, usual class: inhibitors | 390,000 compounds, 1.2% hits; note: potency is the fitted concentration of half-maximal effect; % is set by controls: 0 for no effect and ±100 for the full control effect
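Fluorescent replication assay: 50 nM final substrate added after a 15 min room-temperature compound preincubation with 10 nM enzyme. Signal taken at 0 min and again at 10 min.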
POLK inh = qHTS for Inhibitors of Polymerase Kappa | DNA polymerase kappa (Homo sapiens), Q9UBT6 | purified Pol kappa, fluorescent DNA synthesis assay, 10 min | Potency, µM (doses to about 107 µM), without a hit: at the highest dose activity, negative = inhibition, most hits filed as inhibitors | 400,000 compounds, 0.53% hits | AID 588579, 2011; note: potency is the fitted concentration of half-maximal effect; % is set by controls: 0 for no effect and ±100 for the full control effect
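Fluorescent qHTS in 1536-well format: enzyme (10 nM) and compound sat 15 min at room temperature before 50 nM substrate (final) was added. Signal taken at 0 and 10 min; no-enzyme buffer wells were negative controls.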
WRN helicase inh = qHTS for Inhibitors of WRN Helicase; Bifunctional 3'-5' exonuclease/ATP-dependent helicase WRN (Homo sapiens), Q14191; Potency, µM (top dose mostly 114 µM), for the others: at the top dose activity change, negative = inhibition, usual class: inhibitors; 360,000 compounds, 0.46% hits; WRN helicase unwinding, fluorescent forked duplex, kinetic; note: potency is the fitted concentration of half-maximal effect; % is set by controls: 0 for no effect and ±100 for the full control effect; nearly all actives have a fitted effect of over 55% in size
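WRN at 20 nM final was preincubated with compound for 15 min at room temperature; reaction started with 100 nM forked duplex oligonucleotide carrying fluorophore and quencher plus 2 mM ATP (final). Unwinding followed kinetically by red fluorescence (ex 525/em 598 nm).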
POLB inh = qHTS Assay for Inhibitors of DNA Polymerase Beta; Pol beta primer extension/strand displacement, fluorescence kinetic; Potency, µM (series often up to 114 µM), without a hit: top-dose activity change, negative = inhibition, hits mostly inhibitors; 340,000 compounds, 1.3% hits; AID 485314, 2010; note: potency is the fitted concentration of half-maximal effect; % is set by controls: 0 for no effect and ±100 for the full control effect
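Values derive from four-parameter Hill fits of normalized kinetic data: reads at 0 and 10 min following addition of 50 nM substrate to 10 nM Pol beta preincubated 15 min with compound.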
PI5P4K alpha inh = qHTS for Inhibitors of phosphatidylinositol 5-phosphate 4-kinase (PI5P4K); Phosphatidylinositol 5-phosphate 4-kinase type-2 alpha (Homo sapiens), P48426; PI5P4Kalpha enzyme, ADP-Glo luminescence, 60 min; active compounds read low; max response, %; 330,000 compounds, 1.2% hits; active = max response of -50% or lower; inconclusive = between -30% and -50%; inactive = -30% or higher; note: value at the top dose of about 77 µM; % is set by controls: 0 for no effect and ±100 for the full control effect
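Quantitative HTS of the MLSMR library against PI5P4Kalpha with substrate. ATP added last at 5 microM final; room temperature, 60 minutes. Remaining ATP depleted, ADP converted and read as luminescence.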
POLI inh = qHTS for Inhibitors of Polymerase Iota; AID 588590, 2011; Potency, µM (doses to about 115 µM), for inactives: top-dose activity, negative = inhibition, hits mostly inhibitors; Pol iota fluorescent replication assay, 10 min; 390,000 compounds, 1% hits; note: potency is the fitted concentration of half-maximal effect
Target sequence (Q9UNA4 whole entry, looked up): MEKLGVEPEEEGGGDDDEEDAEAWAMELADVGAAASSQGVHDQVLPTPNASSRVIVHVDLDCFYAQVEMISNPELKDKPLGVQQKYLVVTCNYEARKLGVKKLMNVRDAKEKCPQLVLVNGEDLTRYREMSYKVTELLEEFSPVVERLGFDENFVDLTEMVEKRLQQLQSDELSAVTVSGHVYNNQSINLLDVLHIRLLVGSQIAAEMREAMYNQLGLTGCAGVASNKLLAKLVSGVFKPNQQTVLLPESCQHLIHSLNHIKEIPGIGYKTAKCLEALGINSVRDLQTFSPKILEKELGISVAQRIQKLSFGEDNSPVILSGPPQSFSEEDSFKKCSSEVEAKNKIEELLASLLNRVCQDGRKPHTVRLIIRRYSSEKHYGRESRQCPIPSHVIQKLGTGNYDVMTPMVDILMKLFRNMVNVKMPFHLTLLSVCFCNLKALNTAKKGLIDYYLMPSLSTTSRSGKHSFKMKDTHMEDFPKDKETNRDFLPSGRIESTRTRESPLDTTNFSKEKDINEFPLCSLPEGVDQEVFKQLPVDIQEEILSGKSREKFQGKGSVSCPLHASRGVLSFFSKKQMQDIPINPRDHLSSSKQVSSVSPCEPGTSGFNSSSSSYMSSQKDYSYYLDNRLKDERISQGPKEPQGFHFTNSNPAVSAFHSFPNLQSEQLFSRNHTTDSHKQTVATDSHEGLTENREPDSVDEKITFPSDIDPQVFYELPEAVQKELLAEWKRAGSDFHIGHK
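Fluorescent replication assay read twice, at 0 min and 10 min after adding 50 nM (final) substrate. Enzyme (10 nM) and compounds were first incubated 15 min at room temperature; enzyme-free buffer wells were negative controls.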
ADP-Glo counter = qHTS for Inhibitors of PI5P4K: ADP-Glo counter assay; shares compounds with PI5P4K alpha inh; ADP-Glo detection counter-screen, luciferase luminescence, no enzyme; Potency, µM (doses to about 76.9 µM), for the others: at the highest dose activity change, negative = inhibition, actives largely listed as inhibitors; 1,100 tested, under 10 active
An asterisk follows results filed as active; ? = inconclusive; nt = not tested or not shown; [ ] = another dose, or the depositor's remark. Unless noted, calls come from the whole dose curve; as a rule, active = well fitted curve in the direction sought with a large enough effect; inconclusive = small, poorly fitted or top-dose-only effect, or another doubt; inactive = no such curve, though single readings can be large; an effect the other way counts as inactive or inconclusive.

SMILES	Pol eta inh	POLK inh	WRN helicase inh	POLB inh	PI5P4K alpha inh	POLI inh	ADP-Glo counter
Cc1c(C(=O)N2CCCC2)oc2c1-c1nn(CC(=O)NCc3ccccc3Br)cc1CC2	-21.6%	-16.2%	nt	-22.2%	nt	?	nt
CCCCOc1ccc(CC(=O)NOC)cc1	nt	-4.5%	nt	nt	nt	20.4%	nt
CC1CCc2c(sc3ncnc(NS(=O)(=O)c4cccs4)c23)C1 (stereo unspecified)	-17.2%	-3.1%	4.9%	26.6%	-54.7*	6.0%	2.0%
c1ccc2c(OCCCCN3CCOCC3)cccc2c1	-98.2%	?	-4.5%[11.6 µM]	17.9%	-13.9	?	0.8%
O=C1OC(c2ccccc2)=N/C1=C/c1cccc(OC(=O)c2cccs2)c1	-4.6%	13.0%	-15.4%	nt	-18.1	-19.6%	nt
CC1Cc2ccccc2N1C(=O)COC(=O)CCc1nc2ccccc2c(=O)[nH]1 (stereo unspecified)	-8.5%	-6.9%	-11.5%	?	-50.5*	8.6%	-3.1%
COc1ccc(CN2CC[C@H]3C=CC[C@@H](C(=O)Nc4nccs4)[C@H]3C2=O)cc1OC	nt	-21.9%	nt	nt	nt	8.4%	nt
CC(=O)N(C)c1ccc(NC(=S)NC(=O)/C=C/c2ccco2)cc1	-22.3%	-20.9%	-10.2%[57.1 µM]	-7.4%	-28.5	-6.4%	nt
O=C(NCCN1CCN(c2ccccc2)CC1)C1CCCN(S(=O)(=O)c2cnc[nH]2)C1 (stereo unspecified)	-17.2%	-17.9%	-4.4%	2.2%	-61.5*	15.1%	3.5%
CC(C)(C)N1C(=O)c2ccc(C(=O)O)cc2C1=O	-7.1%	-11.2%	2.4%	1.4%	?	-7.5%	nt
O=C(OC(C(=O)N1CCOCC1)c1ccccc1)c1c2c(nc3ccccc13)CCCC2 (stereo unspecified)	nt	-4.0%	nt	nt	nt	8.0%	nt
Cc1ccc(CNc2ncnc3ccc(-c4ccc(CO)o4)cc23)o1	nt	nt	nt	nt	nt	nt	4.6%
COc1ccc(-c2nnn(CC(=O)N(CC(=O)NC3CCCC3)c3ccccc3)n2)cc1OC	-7.1%	-18.3%	-14.0%	-21.5%	-51.3*	5.2%	4.9%
Nc1sc2c(c1C(=O)c1ccccc1)CCCC2	-7.7%	-6.4%	-8.8%	10.0%	-50.6*	15.9%	-6.5%
CCCCNC(=O)c1onc(CSc2ccc(OC)cc2)c1C(=O)O	-11.4%	4.5%	4.7%	14.3%	-50.2*	2.2%	-2.8%
CCOC(=O)C1=C(O)/C(=C/c2ccc(CNC(=O)C(=O)Nc3ccc(C)cc3)o2)N=C1C	?	-19.6%	?	?	?	-13.6%	nt
COc1ccc(Cc2c(-c3ccco3)nc3ccc(Br)cn23)c(C)c1	nt	nt	?	nt	-59.7*	nt	-6.0%
CCOC(=O)c1c(NC(=O)c2ccc(S(=O)(=O)N(CC(C)C)CC(C)C)cc2)sc2c1CCN(C(=O)OCC)C2	-12.0%	-0.2%[60.1 µM]	nt	9.7%	nt	27.8%	nt
COc1ccc(S(=O)(=O)Nc2ccc3c(c2)CCC3)cc1	-14.0%	-4.2%	?	4.9%	-67.3*	72.0%	-4.0%
COc1cc(NS(=O)(=O)c2ccc(C)cc2)c2c(c1N)C(=O)c1ccccc1C2=O	-9.3%	nt	?	nt	-12.0	nt	nt
CC(C)Oc1ccc(CNC(=O)C2CCN(C(=O)N3CCOc4ccc(Cl)cc43)CC2)cc1	-17.4%	-33.6%	nt	4.7%	nt	11.4%	nt
Cc1cc(NC(=O)c2sc(Nc3ccc(F)cc3)nc2N)no1	-18.3%	-3.3%	-3.5%	?	-54.1*	-10.5%	2.8%
CCCCc1nnc(NC(=O)c2oc3ccccc3c2C)s1	-14.6%	-2.2%	-3.3%	nt	2.2	17.0%	nt
Cc1ccccc1OCC(=O)Nc1ccc2nc(SCc3ccccc3)sc2c1	-21.4%	0.1%	nt	-2.8%	nt	4.3%	nt
COc1ccc(S(=O)(=O)N(CC(=O)N2CCOCC2)Cc2ccccc2)cc1	7.8%	-0.3%	-9.9%	32.8%	nt	11.0%	nt
SMILES	Pol eta inh	POLK inh	WRN helicase inh	POLB inh	PI5P4K alpha inh	POLI inh	ADP-Glo counter
O=C(CSc1nc2c(cnn2-c2cccc(Cl)c2)c(=O)[nH]1)NCC1CCCO1 (stereo unspecified)	-15.7%	1.3%	-0.2%	nt	nt	23.3%	-6.0%
CCOC(=O)c1cccc(S(=O)(=O)N2CCOCC2)c1	-6.0%	6.2%	-21.7%	1.2%	0.9	92.0%	nt
Cc1sc2ncn(CC(=O)N3CCC(C(N)=O)CC3)c(=O)c2c1S(=O)(=O)N1CC(C)CC(C)C1 (stereo unspecified)	-98.1%	?	-6.1%[11.6 µM]	24.5%	-90.0*	?	-10.3%
COc1ccc(OC)c(S(=O)(=O)N2CCC(C(=O)NCc3cccnc3)CC2)c1	-2.7%	-9.8%	2.4%[57.1 µM]	39.2%	-5.1	42.3%	nt
Cc1cc(C)c2c(=O)[nH]c(SCC(=O)N3CCCCC3)nc2n1	-1.4%	-19.0%	-14.1%	0.2%	-21.6	11.7%	nt
CC(C)C(=O)N1CCN(c2ccccc2NC(=O)c2ccco2)CC1	-99.0%	?	-15.0%	2.2%	-58.8*	?	2.3%
Cc1[nH]n(-c2ccccc2)c(=O)c1C(C[N+](=O)[O-])c1ccc(Cl)cc1 (stereo unspecified)	-16.1%	-1.0%	-34.7%	-17.7%	-3.3	-11.5%	nt
Nc1nc(Nc2ccccc2)sc1C(=O)c1ccccc1	-1.2%	-15.6%	-10.3%	2.5%	-65.1*	27.5%	4.5%
C[C@H](CO)N1C[C@H](C)[C@@H](CN(C)C(=O)CCC(F)(F)F)OCc2cnnn2CCCC1=O	-16.3%	nt	-5.2%	nt	-1.2	nt	nt
CC(NC(=O)CN1c2cccc3cccc(c23)S1(=O)=O)c1ccc(S(N)(=O)=O)cc1 (stereo unspecified)	20µM*	?	?	nt	-55.2*	28.2µM*	1.5%
O=c1cc(CSc2ccc(Cl)cc2)nc2nc[nH]n12	6.4%	-12.2%	-10.3%	0.2%	-67.2*	2.5%	-11.8%
NC(=O)N/N=C/c1ccc([N+](=O)[O-])o1	-12.0%	4.4%	-6.9%	nt	-16.1	-7.1%	nt
Cc1nnc(-c2ccccc2)nc1N(C)C	-22.4%	-1.4%	4.3%	8.3%	-68.1*	114.8%	-1.7%
COc1ccccc1CCNC(=O)COc1cccc2c1OC(C)(C)C2	-19.9%	8.9%	-1.4%	nt	3.2	-6.4%	nt
CCN(CC)C(=O)c1[nH]cnc1C(=O)Nc1ccc(OC)cc1	-11.5%	22.5%	-1.6%	28.3%	0.1	1.6%	-8.2%
Cc1ccc(Cl)c(OC(=O)C2CSC3(C)CCC(=O)N23)c1 (stereo unspecified)	-18.9%	-21.8%	-3.2%	nt	6.6	25.1%	nt
CCOc1ccc(S(=O)(=O)N2CCCC(C(=O)NCC3CCCO3)C2)cc1Cl (stereo unspecified)	-6.2%	-14.1%	-8.8%	nt	5.1	-0.7%	nt
